For 14 compounds, growth results are on record in PubChem BioAssay (NCI).

Holding throughout (test): NCI-60 one-dose screen, 48 h (100 = growth as untreated, 0 = no growth, -100 = all killed)
Conditions in all cases: 10 µM unless noted

The subject of test [1] is HCT-15 colon.
Test [2] has as its system HT29 colon.
The test system of test [3] is SNB-75 CNS.
The test system of test [4] is SNB-19 CNS.
Test [5] deals with U251 CNS.
In test [6] the test system is PC-3 prostate.
For test [7], the system named is SK-MEL-5 melanoma.
Test [8] deals with UACC-62 melanoma.
Test [9] deals with LOX IMVI melanoma.
Test [10] has as its system SK-MEL-28 melanoma.

About 83,000 compounds went through this panel and 20% of them were active in at least one assay; those are over-represented in the sample as a whole.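 48-hour exposure, single concentration, 96-well plates; percent growth endpoint where 0 means no net growth. Active: below 10.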 A number with no mark means an inactive call. The source made the active and inactive calls.

As for `CCc1ccc2c(c1)N(CCO)C1=C(C(=O)OC1)C2c1cccc(Br)c1` (stereo not given), the growth is 26.3% in test [1]; 3.88% (active) in test [2]; 2.55% (active) in test [3]; 37.9% in test [4]; 24% in test [5]; 30.1% in test [6]. Also, the growth in test [7] is 33.2%; in test [8], 35.5%; in test [9] it was 42.2%; in test [10] it was 49%.
`O=C1Nc2ccccc2/C1=C/c1c[nH]c2ccccc12`: the growth in test [1] was 63.9%; in [2], 100%; in test [3] it was 62.1%; in test [4] it was 83.8%; in test [5] it was 76.2%; in test [6], 72.3%. The growth in test [7] was 94.2%; in test [8], 81.8%; in [9], 75.2%; in test [10] it was 101%.
Take `C=C(CN1CC=CCC1)[C@@H]1CC[C@]2(C(=O)OC)CC[C@]3(C)[C@H](CC[C@@H]4[C@@]5(C)CC[C@H](OC(C)=O)C(C)(C)[C@@H]5CC[C@]43C)[C@@H]12`: the growth was 105% in test [1]; 75.3% in test [2]; 88.4% in test [3]; 86% in test [4]; 83.2% in test [5]; 61.4% in test [6]. For the same compound, the growth in test [7] was 90.3%; in test [8] it was 80.7%; in test [9], 99.7%; in test [10], 94.9%.
Turning to `CCCCCCCCCCCCCC[N+](C)(C)CCCCCCCCCCCCCC`, the growth in test [1] is 75.1%; in test [2] it was 30.5%; in test [3], 62.9%; in [4] it was 70.4%; in test [5] it was 44.7%; in test [6], 12.6%. In addition, the growth in test [7] is 69.4%; in [8], 42.6%; in test [9], 51.8%; in test [10], 89.3%.
Take `COc1ccc(C2CC(c3ccc(Nc4ccnc5cc(Cl)ccc45)cc3)=NN2c2ccccc2)cc1` (stereo not given): the growth in test [1] is 87.2%; in [2], 52%; in test [3] it was 104%; in test [4], 109%; in test [5], 81.9%; in test [6], 78%. Besides, the growth in test [7] is 79.9%; in test [8], 95%; in test [9], 100%; in [10] it was 97.3%.
In the case of `C=CCN(CCOC(=O)c1ccc([N+](=O)[O-])cc1)CCOC(=O)c1ccc([N+](=O)[O-])cc1`, the growth in [1] was 118%; in test [2], 111%; in test [3] it was 83.7%; in test [4], 108%; in [5], 103%; in [6], 85.4%. For the same compound, the growth in test [7] is 94.8%; in test [8], 110%; in [9], 88.8%; in test [10] it was 106%.
Regarding `CN1CCN(Cc2ccc(NC(=O)c3cncc(C#Cc4ncc5cnccn45)c3)cc2C(F)(F)F)CC1`, the growth in [1] is 56.7%; in [2], 27.4%; in test [3], 38.1%; in test [4] it was 94.5%; in test [5], 64.2%; in [6] it was 54.9%. In addition, the growth in test [7] is 55.3%; in [8] it was 57.3%; in test [9], 26.5%; in [10], 38.1%.
On to `CC(=O)OC1Oc2cc(C)c(C)cc2-c2oc(=O)c(-c3cc4ccccc4oc3=O)cc21` (stereo not given), for which the growth was 117% in test [1]; 110% in test [2]; 92.5% in [3]; 116% in test [4]; 66.6% in test [5]; 91.9% in [6]. Besides, the growth in [7] is 115%; in test [8], 102%; in test [9], 84.7%; in [10], 152%.
Regarding `CC(C)COC(=O)NC(C)(C)C`, the growth in test [1] is 98%; in test [2], 93%; in test [3] it was 86.7%; in [4], 111%; in [5], 107%; in test [6] it was 102%. For the same compound, the growth in test [7] is 109%; in test [8], 107%; in test [9], 103%; in test [10], 113%.
As for `CCCCCCCCCCCCCCCC1=NCC[N+]1(CCO)CCO`, the growth is 31.9% in [1]; 12.4% in [2]; 46.9% in test [3]; 97.6% in [4]; 39.4% in test [5]; 32.1% in test [6]. Further, the growth is 89.6% in test [7], 76.2% in [8], 5.42% (active) in [9] and 115% in [10].
`Cc1n(Cc2ccc3ccccc3n2)cc[n+]1Cc1ccc2ccccc2c1`: the growth in test [1] is 86.8%; in test [2], 6.64% (active); in test [3], -2.2% (active); in test [4], 7.14% (active); in test [5], 14%; in [6] it was 10.4%. In addition, the growth is -87.6% (active) in test [7], -26.6% (active) in [8], -43.7% (active) in test [9] and 16.1% in test [10].
For `Nc1nc(N)c2c(n1)NC(c1sc(Cl)nc1Cl)CC(c1ccc3c(c1)OCO3)=N2` (stereo not given), the growth in test [1] is 23.9%; in [2], 5.28% (active); in [3], -1.52% (active); in [4] it was 36.8%; in test [5], 10.4%; in test [6], 48.8%. In addition, the growth in test [7] is 11%; in test [8] it was 40.1%; in test [9] it was 40.3%; in test [10], 57%.
For the compound `COc1ccc2[nH]c(O)c(/C=c3/ccc4c(c3)N=C(c3ccc(C(F)(F)F)cc3)N=4)c2c1`, the growth in test [1] was 53.9%; in test [2], 80%; in test [3], 60.7%; in [4], 81.4%; in test [5], 51.6%; in test [6], 43.1%. Besides, the growth was 79.1% in test [7], 86% in test [8], 58.2% in test [9] and 83.9% in [10].
With `O=c1[nH]c2ccccc2n2cc3cccnc3c12`, the growth was 70.2% in test [1]; 42.3% in test [2]; 86.2% in test [3]; 71% in [4]; 76.6% in test [5]; 84.7% in test [6]. The growth in test [7] is 73.2%; in [8], 53%; in test [9], 65.6%; in test [10], 107%.
